Consider 17 molecules from PubChem BioAssay.

Molecules are shown by their SMILES. The source made the active and inactive calls. Unless noted, how the calls were made is not given here.

In assay [1] the target is Alpha-bungarotoxin (Bungarus multicinctus) (UniProt P60615). Put plainly: compounds binding labelled alpha-BTX control protein – biochemical, small-molecule microarray, Alexa647 label, 635/667 nm fluorescence, artefact control for SMM control protein annotation, profiling panel (AID 1117). Particulars: alpha-BTX-A647 binding fluorescence, higher = more signal.
Chain of Alpha-bungarotoxin (Bungarus multicinctus) (P60615 whole entry, looked up): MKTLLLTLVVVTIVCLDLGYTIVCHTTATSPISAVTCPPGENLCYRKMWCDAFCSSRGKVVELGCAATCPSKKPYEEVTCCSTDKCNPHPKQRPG
The target in assay [2] is E3 ubiquitin-protein ligase XIAP (Homo sapiens) (UniProt P98170). Put plainly: small molecules binding XIAP protein – biophysical, small-molecule microarray, fluorescence 635 nm, primary screen (AID 1181).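 Further: score merges 667 nm emission and signal to noise over triplicate slides.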 Particulars: higher = more signal.
Chain of E3 ubiquitin-protein ligase XIAP (Homo sapiens) (P98170 whole entry, looked up, the tested form may be a part): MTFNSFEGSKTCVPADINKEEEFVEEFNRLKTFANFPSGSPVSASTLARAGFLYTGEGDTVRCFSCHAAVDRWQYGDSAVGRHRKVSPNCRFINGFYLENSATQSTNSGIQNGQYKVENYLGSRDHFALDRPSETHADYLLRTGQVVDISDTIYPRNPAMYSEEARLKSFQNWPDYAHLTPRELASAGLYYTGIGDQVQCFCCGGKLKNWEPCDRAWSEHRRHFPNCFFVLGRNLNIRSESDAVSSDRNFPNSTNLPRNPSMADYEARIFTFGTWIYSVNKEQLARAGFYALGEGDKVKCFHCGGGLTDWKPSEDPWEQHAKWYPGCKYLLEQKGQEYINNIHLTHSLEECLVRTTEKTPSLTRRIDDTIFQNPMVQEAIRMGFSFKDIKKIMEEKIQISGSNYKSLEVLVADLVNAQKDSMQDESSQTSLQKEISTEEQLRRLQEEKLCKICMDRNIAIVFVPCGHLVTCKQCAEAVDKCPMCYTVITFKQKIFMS
Assay [3] concerns XIP peptide (Xip251-270) binding. Description: XIP fragment 251-270 binding compounds – biochemical, small-molecule microarray, fluorescence 635/667 nm, 0.1 µg/mL protein, primary screen (AID 1182). Particulars: fluorescent protein binding, 635 nm, higher = more signal, called active from +8 up or from −8 down.
A further assay concerns XIP peptide (Xip251-270). Description: compounds binding XIP fragment 251-270 – biochemical, small-molecule microarray, fluorescence 635/667 nm, 0.5 µg/mL protein, primary screen (AID 1183). The following applies: fluorescence 635 nm, higher = more signal.
Assay [4] is described as follows: blood-stage malaria parasite viability loss – strain 3D7, DAPI fluorescence, 100 nL, primary screen (AID 1184).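 Further: parasites grown inside human red blood cells in medium with human serum.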 Particulars: P. falciparum 3D7 growth, 3 d, higher = more signal.
Assay [5] deals with Homeobox protein Hox-A13 (Mus musculus) (UniProt Q62424). Put plainly: disruptors of Hoxa13 oligonucleotide interaction – biochemical, fluorescence polarization, labeled oligonucleotide, primary screen (AID 1185). The following applies: Hoxa13:DNA binding, 15 min, higher = more signal, called active from +8 up or from −8 down.
Chain of Homeobox protein Hox-A13 (Mus musculus) (Q62424 whole entry, looked up): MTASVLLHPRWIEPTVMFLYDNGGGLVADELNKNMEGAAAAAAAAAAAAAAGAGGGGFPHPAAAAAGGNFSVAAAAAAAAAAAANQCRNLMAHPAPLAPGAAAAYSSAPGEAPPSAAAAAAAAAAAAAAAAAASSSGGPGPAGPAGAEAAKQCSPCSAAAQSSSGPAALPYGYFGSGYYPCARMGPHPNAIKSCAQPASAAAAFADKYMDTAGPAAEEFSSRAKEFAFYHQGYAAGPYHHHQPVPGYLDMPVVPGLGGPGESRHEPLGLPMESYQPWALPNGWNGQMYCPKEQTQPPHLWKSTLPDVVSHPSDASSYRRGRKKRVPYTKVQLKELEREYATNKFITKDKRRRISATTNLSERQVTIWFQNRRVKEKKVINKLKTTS
Assay [6] in a line: blockers of DNA damage checkpoint Chk1 activation – imaging, HeLa, hydroxyurea, phospho-Chk1 antibody, percent positive cells, primary screen (AID 1186). Particulars: hydroxyurea-induced phospho-Chk1 immunofluorescence imaging, higher = more signal.
The nature of assay [7]: blockers of DNA damage checkpoint Chk1 activation – imaging, HeLa, hydroxyurea, phospho-Chk1 nuclear intensity, primary screen (AID 1187). Particulars: hydroxyurea-induced phospho-Chk1 immunofluorescence imaging, higher = more signal.
A short description of assay [8]: Pseudomonas biofilm growth suppression – PAO1 strain, BacTiter-Glo luminescence, LB-PBS, primary screen (AID 1144). Particulars: P. aeruginosa PAO1 biofilm, 12 h, higher = more signal.
The nature of assay [9]: inhibition of PAO1 biofilm formation – strain PAO1, LB-PBS medium, absorbance 600 nm, primary screen (AID 1176). The following applies: P. aeruginosa PAO1 growth/biofilm, A600, 12 h; higher = more signal.

With `CCOC(=O)C[C@H]1[C@H](OC(=O)c2cc3ccccc3oc2=O)[C@@H](NC(=O)c2ccccc2)c2cc(OCCCO)ccc2N1C(=O)Cc1ccc(OC)cc1`, the composite z-score in assay [1] is 0.693; in [2], -0.139; in assay [3], 0.282 (inactive); with XIP peptide (Xip251-270) it was 0.273. Besides, the z-score in assay [4] is -2.11; in assay [5], -0.814 (inactive); in [6], -0.35 (inactive); in assay [7] it was -0.0607 (inactive).

As for `COc1ccc([Si](C)(C)[C@H]2[C@H](CC(=O)N3Cc4ccccc4C[C@H]3CO)O[C@@]3(C(=O)N(Cc4cccc(N5C(=O)COc6ccccc65)c4)c4ccccc43)[C@@H]2C)cc1`, the composite z-score in [1] is 1.87; in assay [2], -0.163; in assay [3], 1.83 (inactive); with XIP peptide (Xip251-270), 0.618. The z-score is -2.22 in assay [4], -1.82 (inactive) in assay [5], -0.558 (inactive) in assay [6] and -0.221 (inactive) in [7].

For `CC(C)[C@@H](C(=O)O)n1cc(-c2ccccn2)nn1`, the composite z-score was 0.703 in assay [1], -0.0597 in assay [2], 0.353 (inactive) in [3] and -0.548 in the assay on XIP peptide (Xip251-270). The z-score in [4] was -0.461; in [5] it was -1.37 (inactive); in assay [6], -0.0368 (inactive); in assay [7], -0.0613 (inactive).

With `CC(C)C(CO)N1C(=O)[C@@H]2C3C(=O)OCCC/C=C\[C@H]3OC23C=CCN(C(C)C)C(=O)[C@@H]13` (stereo not given in full), the composite z-score in [1] is -1.61; in assay [2], -0.269; in assay [3], 0.528 (inactive); in the assay with XIP peptide (Xip251-270), -0.501. In addition, the z-score in [4] is 0.0709; in assay [5] it was -4.01 (inactive); in assay [6], -1.29 (inactive); in assay [7], -1.14 (inactive).

As to `CCCC[C@@H](O)C1=C(C)C[C@H]2C(=O)N(C)C(=O)[C@H]2[C@H]1CO`, the composite z-score is 0.548 in assay [1], 0.0769 in assay [2], 0.627 (inactive) in assay [3] and 0.586 in the assay on XIP peptide (Xip251-270). The z-score in assay [4] is -1.46; in assay [5], -3.63 (inactive); in assay [6], -0.425 (inactive); in assay [7], -0.185 (inactive).

On to `C=C(COC)C(=O)CC[C@H](OC(=O)c1ccccc1-c1ccccc1C(=O)O)c1ccccc1OCCO`, for which the composite z-score in [1] was 0.737; in assay [2], -0.111; in assay [3] it was 1.43 (inactive); in the assay with XIP peptide (Xip251-270) it was 0.356. Also, the z-score is -1.11 in assay [4], -3.93 (inactive) in assay [5], 0.269 (inactive) in assay [6] and -0.228 (inactive) in assay [7].

Consider `COC(=O)C1=CC(CCCO)=CC(C2CC2)N(Cc2cc3c(cc2Br)OCO3)C=C1C(=O)OC` (stereo not given), for which the composite z-score was 1.97 in assay [1], 0.295 in assay [2], 1.68 (inactive) in [3] and 0.0315 with XIP peptide (Xip251-270). Also, the z-score was -0.963 in [4], -4.63 (inactive) in assay [5], -0.203 (inactive) in [6] and -0.201 (inactive) in assay [7].

As for `Cc1ccc(N2C(=O)c3ccccc3[C@](C)(C(=O)NC3CC3)[C@@H]2c2ccc(CO)cc2)nc1`, the composite z-score was 0.413 in assay [1], 0.0253 in assay [2], -0.485 (inactive) in [3] and -0.777 in the assay on XIP peptide (Xip251-270). Moreover, the z-score in assay [4] is 0.202; in assay [5], -1.18 (inactive); in assay [6], -0.0797 (inactive); in [7], 0.24 (inactive).

Regarding `C#CCN1C(C(=O)OCC)OC[C@H]1c1ccccc1` (stereo not given in full), the composite z-score in [1] was 0.327; in [2], -0.227; in [3], -0.0319 (inactive); with XIP peptide (Xip251-270), -0.258. Also, the z-score was -1.53 in [4], 0.387 (inactive) in assay [5], -0.285 (inactive) in assay [6] and 0.0032 (inactive) in assay [7].

Consider `COCCOC(=O)N1C(=O)[C@@]2(c3cc(C#CCNC(N)=O)ccc31)[C@H](c1ccccc1OCCO)N1[C@H](c3ccccc3)[C@H](c3ccccc3)OC(=O)[C@H]1[C@@H]2C(=O)Nc1nc2ccccc2s1`, for which the composite z-score in assay [1] is 2.51; in assay [2], 0.396; in [3] it was -0.377 (inactive); in the assay with XIP peptide (Xip251-270), 0.501. Besides, the z-score in [4] is -1.89; in assay [5], 1.57 (inactive); in assay [6], -0.298 (inactive); in [7] it was -0.154 (inactive).

Regarding `O=c1n(-c2ccccc2)c(=O)n2n1CC(COc1ccccc1)=C1[C@@H](CCc3ccccc3)OB(O)C[C@@H]12`, the composite z-score was 1.17 in assay [1], -0.144 in assay [2], 1.45 (inactive) in assay [3] and -0.0257 in the assay on XIP peptide (Xip251-270). Moreover, the z-score in assay [4] was -1.02; in assay [5], -6.66 (inactive); in [6], -0.337 (inactive); in [7], -0.175 (inactive).

For `C[C@@H](OCc1ccccc1)C1NC(=O)[C@@]23C(=O)N[C@@H](Cc4ccccc4)C2[C@H](C)[C@@]2(C)O[C@H]2C3/C=C/C/C=C\CNC(=O)[C@@H]2CCCN2C1=O` (stereo not given in full), the composite z-score in assay [1] is -0.236; in [2] it was 0.176; in [3], 0.187 (inactive); with XIP peptide (Xip251-270), -1.05. For the same molecule, the z-score in [4] is -2.58; in assay [5], -7.05 (inactive); in assay [6], 0.0938 (inactive); in [7], 0.427 (inactive).

Regarding `COCCCNC(=O)[C@@]1(CCS(=O)(=O)c2ccccc2)N=C(c2ccc(OCCCO)cc2)O[C@H]1c1ccccc1CN=[N+]=[N-]`, the composite z-score was 2.42 in assay [1], 0.0871 in assay [2], 0.901 (inactive) in assay [3] and 0.67 with XIP peptide (Xip251-270). Besides, the z-score in assay [4] is -2.68; in assay [5], -1.88 (inactive); in [6] it was -1.07 (inactive); in [7], -1.61 (inactive).

Take `C#CCOc1ccc(C[C@H]2C(=O)O[C@H](Cc3ccccc3)[C@H](/C=C/C3CC3)N2CC#C)cc1`: the composite z-score was 0.0192 in [1], -0.144 in [2], 0.294 (inactive) in assay [3] and -0.237 in the assay on XIP peptide (Xip251-270). The z-score is -1.13 in assay [4], -0.167 (inactive) in assay [5], -0.54 (inactive) in assay [6] and -0.582 (inactive) in [7].

Regarding `C=C1C=C(Br)C2(OCCCO2)[C@H]2OC12` (stereo not given in full), the z-score in assay [8] is -0.109 (inactive); in assay [9], -0.233 (inactive); in assay [4], 1.19; in assay [5] it was -1.06 (inactive). Also, the results for the composite z-score (in assay [2]; in assay [3]; in the assay with XIP peptide (Xip251-270)) were 0.0009, -0.584 (inactive) and -0.135, respectively.

`C=C(/C(=C/C[C@H](OC(=O)c1ccncc1)c1cccc(OCCO)c1)c1cc(C(=O)OC)ccc1OC)C(C)C`: the composite z-score in assay [1] was 0.288; in [2], -0.153; in [3], 0.236 (inactive); in the assay with XIP peptide (Xip251-270) it was 0.256. Further, the z-score in assay [4] is -2.77; in assay [5], -2.91 (inactive); in assay [6], -1.09 (inactive); in assay [7] it was -1.36 (inactive).

Consider `CC(C)N1CC=CC23O[C@@H]4/C=C\CCCOC(=O)C4[C@H]2C(=O)N(CCCO)[C@@H]3C1=O` (stereo not given in full), for which the composite z-score in assay [1] is -2.18; in assay [2], 0.0126; in assay [3], 0.015 (inactive); with XIP peptide (Xip251-270) it was -0.556. The z-score in assay [4] was -0.723; in [5], -4.49 (inactive); in assay [6], -0.235 (inactive); in assay [7], 0.101 (inactive).
